# Measurements reported in ChEMBL document CHEMBL3433997, “St. Jude Leishmania screening dataset” (2016).
# Columns and labels:
# Assay type in all cases: functional
# [1] = biological target: Solute carrier family 2, facilitated glucose transporter member 1 (Homo sapiens) (UniProt P11166); experiment: ST_JUDE_LEISH: Cytotoxicity at 2uM final concentration against transgenic Leishmania Mexicana promastigotes LmGLUT1 that are glucose transport deficient and complemented with the human glucose transporter GLUT1. Activity is measured by DNA content using SYBR green in vitro
# Solute carrier family 2, facilitated glucose transporter member 1 (Homo sapiens), sequence (P11166 whole entry): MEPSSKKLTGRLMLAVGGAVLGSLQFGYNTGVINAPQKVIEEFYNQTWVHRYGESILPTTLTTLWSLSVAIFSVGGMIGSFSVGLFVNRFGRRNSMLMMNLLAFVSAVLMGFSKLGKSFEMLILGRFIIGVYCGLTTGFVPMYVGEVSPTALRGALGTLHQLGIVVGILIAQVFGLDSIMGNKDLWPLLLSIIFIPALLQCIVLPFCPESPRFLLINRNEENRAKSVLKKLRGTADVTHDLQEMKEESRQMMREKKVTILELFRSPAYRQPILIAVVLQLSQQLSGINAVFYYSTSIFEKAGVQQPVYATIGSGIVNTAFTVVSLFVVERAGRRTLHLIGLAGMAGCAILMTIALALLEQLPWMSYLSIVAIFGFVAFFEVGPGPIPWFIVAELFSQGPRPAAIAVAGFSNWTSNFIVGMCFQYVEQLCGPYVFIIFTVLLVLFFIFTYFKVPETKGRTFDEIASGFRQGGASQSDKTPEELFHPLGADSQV
# [2] = biological target: Hexose transporter 1 (Plasmodium falciparum) (UniProt O97467); experiment: ST_JUDE_LEISH: Cytotoxicity at 2uM final concentration against transgenic Leishmania Mexicana promastigotes LmPfHT that are glucose transport deficient and complemented with the Plasmodium falciparum hexose transporter. Activity is measured by DNA content using SYBR green in vitro
# [3] = biological target: Glucose transporter (Leishmania mexicana) (UniProt O61059); experiment: ST_JUDE_LEISH: Cytotoxicity at 2uM final concentration against transgenic Leishmania Mexicana promastigotes LmGT2 that are glucose transport deficient and complemented with the L. Mexicana glucose transporter 2. Activity is measured by DNA content using SYBR green in vitro
Structure (SMILES),inhibition [1] [%],inhibition [2] [%],inhibition [3] [%]
O=C(NC1CC1)c1cnc(N2CCC(Cc3ccccc3)CC2)c(Cl)c1,0.75,-0.08,-0.03
COc1ccccc1CN1CCC(CNC(=O)c2cc(-c3ccc(N(C)C)cc3)cs2)C1 (stereo not drawn),15.2,11.8,10.9
C[C@H](Nc1nc(C(Oc2ccccc2)c2ccccc2)nc2[nH]ncc12)c1ccccc1 (stereo partly drawn),3.69,1.72,0.54
COc1ccccc1CNC(=O)c1cc(OC)c(OC)cc1NC(=O)c1cccs1,10.5,6,4.4
COc1ccc(S(=O)(=O)Nc2cc(Br)cc3c2OCCC3)cc1N1CCN(C(=O)C(Cl)(Cl)Cl)CC1,-1.16,-1.14,-0.3
CC(=O)Nc1ccc(C#Cc2ccc(-c3c(C)[nH]c(C)c(Cl)c3=O)cc2)cc1,1.3,0.64,1.24
COc1cc(C=NNc2cc(C)nc3c(OC)cccc23)cc(OC)c1OC,7.21,3.3,3.68
O=C(Cc1cccc(O)c1)NCC(Cc1ccc(O)cc1)c1ccccc1 (stereo not drawn),0.64,-0.06,0.22
Oc1ccc2c(CNCCc3ccccc3)c(O)ccc2c1CNCCc1ccccc1,8.01,6.13,6.71
Nc1c(Cl)cc(C(O)CNCCCCCCCCCc2ccccn2)cc1Cl (stereo not drawn),0.94,-0.21,0.6
COc1ccc2c(N/N=C/c3ccc([N+](=O)[O-])cc3)ccnc2c1,6.14,4.33,2.7
Cc1cccc2nc(-c3ccc(-c4cccc(NC(=O)C(=O)c5cccn5C)c4)cc3)[nH]c12,4.58,2.19,2.29
COc1ccc(NC(=O)Nc2ccc(-c3cccc(-c4nc5ccccc5[nH]4)c3)cc2)cc1,3,3.12,2.89
O=C(Cc1ccc([N+](=O)[O-])cc1)N1CCc2cc3nccc(N4CCN5CCC[C@@H]5C4)c3cc21,1.21,0.39,2.97
c1cc(C2=NC3CCCCC3N2)ccc1OCCCOc1ccc(C2=NC3CCCCC3N2)cc1 (stereo not drawn),7.04,6.74,1.12
CC(Nc1ncc(-c2ccsc2)c(-c2nccs2)n1)c1ccc2c(c1)OCCO2 (stereo not drawn),5.89,5.47,7.42
Cc1cc(NCc2ccccc2)nc2cc(O)ccc12,8.52,13.2,7.14
CCN(CC)CCN(Cc1ccc(-c2ccc(C(F)(F)F)cc2)cc1)C(=O)Cn1c(CCc2c(F)cccc2F)nc(=O)c2ccccc21,4.96,4.88,5.59
Cc1ccc(N2C(=O)C3C(C2=O)C2(c4ccccc4)C(=O)C3(c3ccccc3)C(c3ccccc3)=C2c2ccccc2)c(C)c1 (stereo not drawn),6.28,4.9,3.25
COc1ccc2ncc(F)c([C@@H](O)CN3CCC(NCc4ccc5c(c4)NCCS5)CC3)c2n1,8.36,8.01,-5.06
COc1ccc2[nH]cc(C3CCN(CCC4CCN(C(=O)/C=C/c5ccc(Cl)c(Cl)c5)CC4)CC3)c2c1,2.88,1.24,1.93

Structure (SMILES),inhibition [1] [%],inhibition [2] [%],inhibition [3] [%]
COC(=O)Nc1cc(C(F)(F)F)ccc1N1CCC(CNS(=O)(=O)c2ccc(OC)cc2)CC1,7.63,4.92,6.14
CN(C)CCCNCc1ccc(-c2ccc(F)c(Cl)c2)o1,-0.74,0.82,-0.76
C=CCN1C(=O)c2[nH]nc(-c3cc(C)c(C)cc3O)c2C1c1cccc(Br)c1 (stereo not drawn),2.03,1.25,1.27
CCC1CN(CCCn2c3ccccc3c3ccccc32)C(CC)CN1 (stereo not drawn),-0.46,-0.59,-0.18
c1ccc(CN2CCC(NCc3ccccc3-c3cccc(CNC4CCCC4)c3)CC2)cc1,6.21,2.62,7.14
CN(C)CCCOc1ccc(-c2nc(-c3ccc4c(c3)CCC4=NO)c(-c3ccncc3)[nH]2)cc1,2.55,2.33,1.24
CC(=O)c1c(Cc2ccccc2Cl)c[nH]c1C,4.46,3.16,-1.32
COc1ccc2c(-c3ccccc3)noc2c1,0.37,0.1,1.42
N=C(/N=C(/NCCCCCCN/C(=N\C(=N)Nc1ccc(Cl)cc1)N1CCOCC1)N1CCOCC1)Nc1ccc(Cl)cc1,10.5,9.54,9.37
C=CCn1c(SCC(=O)Nc2cc(Cl)ccc2Cl)nc2sc(C)cc2c1=O,1.86,0.95,0.76
Nc1nc(N)c2c(CCc3ccc4ccccc4c3)cccc2n1,3.27,1.63,-1.66
Cc1cccc2nc(-c3cccc(-c4cccc(CNCc5cccc(N)c5)c4)c3)[nH]c12,1.24,2.66,1.47
Cc1cc(C2CCN(CCCCNC(=O)c3ccc(NC(=O)c4ccc(Cl)cc4)cc3)CC2)c(C)cc1OCc1nccn1C,0.5,0.08,0.69
c1cc2c3c(cccc3c1)NC(CCCCCCCCC1=Nc3cccc4cccc(c34)N1)=N2,2.66,1.67,2.28
O=C(Nc1ccc(OC2CCN(Cc3ccsc3)C2)c(Cl)c1)c1ccc2ncccc2c1 (stereo not drawn),-0.7,0.74,-0.92
Cc1cc(N2CCCC2)nc(Nc2ccc(NC(=O)c3cccc(F)c3)cc2)n1,33.5,14.7,16.2
CNC(=O)/C=C/c1cc(NC(=O)Nc2ccnc3c(Br)cccc23)ccc1OC,3.51,2.22,0.98
CCc1ccnc2c(N3CCCC3=O)cc(C(=O)N[C@@H](Cc3ccccc3)[C@H](O)CNC3CCOCC3)cc12,3.63,0.4,0.64
Cc1cc2c(cc1C(F)(F)F)N(C(=O)Nc1ccc(C(=O)NC3CCN(Cc4ccccc4)C3)cc1)CC2 (stereo not drawn),4.56,4.45,4.54
COc1ccc(C2C(C(=O)OC3CCCC3)=C(C)NC3=C2C(=O)CCC3)cc1Br (stereo not drawn),1.02,-0.27,0.31
